# Results reported in PubChem BioAssay (NCI).
# Compounds without any hit were thinned out: in the full panel of roughly 79,000, 15% have a hit. Calls of active or inactive are those of the source. Cut-off read from the data, not from the text of the source: active = growth inhibition above about 70%; inactive = the rest.
# Assay: NCI Yeast Anticancer Drug Screen. Data for the wt2 strain (AID 169);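 note: 0% = growth of vehicle-treated yeast cultures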
# Conditions: S. cerevisiae wt2 strain growth inhibition; at 3.7 µM; stronger effect = higher value
# How it was run: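 Treated yeast vs. vehicle-treated yeast: growth inhibition determined.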
row,Structure (SMILES),growth inhibition
1,CC(C)C(=O)CC(Sc1ccc(N)cc1)c1ccccc1 (stereo not given),-2% (inactive)
2,CC(C)OP(=O)(OC(C)C)/C(Cl)=N/Nc1ccc([N+](=O)[O-])cc1,5% (inactive)
3,O=[N+]([O-])c1cc(Cl)ccc1S(=O)(=O)c1ccc(Cl)cc1[N+](=O)[O-],4% (inactive)
4,CCCCCCNCCCNc1c2cc(OC)ccc2nc2cccc([N+](=O)[O-])c12,0% (inactive)
5,N#CCC(=O)N/N=C(\c1ccccc1)C(c1ccccc1)C1(O)C(=O)Nc2c(Cl)ccc(Cl)c21 (stereo not given),8% (inactive)
6,CN(C)CCNCCCNc1c2ccccc2nc2cccc([N+](=O)[O-])c12,1% (inactive)
7,CCC[CH2][Ge]([CH2]CCC)([CH2]CCC)[O]C(=O)C(O)c1ccccc1 (stereo not given),-2% (inactive)
8,COc1ccc(-c2cc(-c3cc(C)cc(Cl)c3O)nc3[nH]c(=S)[nH]c(=S)c23)cc1,-4% (inactive)
9,O=[N+]([O-])c1ccc(/C=C\c2ccc3c(c2)OCO3)c([N+](=O)[O-])c1,-3% (inactive)
10,O=C1c2ccccc2N2OC3(N4CCCC4)CCCCC3C12c1ccccc1 (stereo not given),-17% (inactive)
11,CC(C)OC(=O)NNc1cc(Cl)ccc1Cl,4% (inactive)
12,Cc1oc2ccccc2c(=O)c1Cn1nnc2ccccc21,-2% (inactive)
13,CC1(C)OC(=O)C(=Cc2ccc([N+](=O)[O-])s2)C(=O)O1,-9% (inactive)
14,CCN(CC)CCCNc1ccc([N+](=O)[O-])c2nc3ccc(OC)cc3c(NCCCN(CC)CC)c12,0% (inactive)
15,COc1cccc(/C=C2\S/C(=N/Nc3nc(-c4ccc([N+](=O)[O-])cc4)cs3)NC2=O)c1O,23% (inactive)
